In PubChem BioAssay AID2716 (Broad Institute, 2010):
“And” between values parts separate entries of the source, which are not always exact repeats. Equal entries are not always repeated. The campaign covered roughly 320,000 compounds. About 3,300 (1%) were called active.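 The calls were made as follows: active = every valid replicate shows activation above 250% relative to neutral control wells; inactive = the rest, any valid replicate at or below 250%.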 For the sample, actives were picked, then their nearest neighbours and some compounds at random.

Assay: restored growth of temperature-sensitive Mot1-301 yeast – S. cerevisiae, ATP luminescence, 38.5C, SUMOylation pathway inhibitor project, primary screen (AID 2716);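 also: OY570 slx delta 5 strain wells were the positive control but not used for scaling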
Settings: S. cerevisiae Mot1-301 growth rescue, at 18.8 µM, hits give high values, percent above DMSO median, 100 means doubled

| Compound | growth rescue |
| --- | --- |
| Nc1nonc1-n1nnc(C(=O)N/N=C/c2cc(Br)ccc2O)c1CSC1=NCCS1 | -10.1% (inactive) |
| COc1ccc(N(CCC(=O)NCCc2ccccc2)S(=O)(=O)c2ccc(C)cc2C)cc1 | -11.2% (inactive) |
| CCN(CC)c1ccc(C(=O)OCC(=O)c2ccco2)cc1 | -12.1% (inactive) |
| COc1cc(CN2CCNC(=O)C2CC(=O)NCCc2ncccc2C)cc(OC)c1 (configuration not stated) | 662% (active) |
| COC(=O)C1CCN(CC(N)=O)CC1 | -5.03% (inactive) |
| COC(=O)CCSc1nccn1Cc1ccccc1 | -6.82% (inactive) |
| CCOc1c(OC)cccc1C(=O)NCC1(c2ccccc2)CCCC1 | 1.09% (inactive) |
| Cc1cc(S(=O)(=O)c2cc3ccc(O)c(C)c3oc2=O)ccc1F | 2.17% (inactive) |
| Cc1nn(Cc2ccccc2)c(C)c1NS(=O)(=O)c1ccccc1 | 0.754% (inactive) |
| Oc1c(Cl)cc(Cl)c(Cl)c1Cc1c(O)c(Cl)cc(Cl)c1Cl | 482% (active) and 481% (active) |
| CC(C)[C@@H]1NC(=O)c2cc([N+](=O)[O-])cc(I)c2NCCC[C@@H](C(=O)NC(CC(=O)O)C(N)=O)NC(=O)[C@H](CO)NC1=O (some centres not stated) | -3.93% (inactive) |
| Cc1cc(C)cc(OCC(=O)NC(C)c2ccccc2)c1 (configuration not stated) | 14.1% (inactive) |
| COC(=O)c1ccc(C(NC(=O)OCc2ccccc2)/C(F)=C/[C@@H](C)C(=O)O)cc1 (some centres not stated) | -2.48% (inactive) |
| Cc1cc(Br)ccc1NC(=O)c1cnc(N2CCN(c3ccccn3)CC2)c2ccccc12 | 1030% (active) |
| CC(C)n1c(O)c(N=Nc2ccccn2)c2ccccc21 | 421% (active) |
| CCc1cc2c(=O)c(-c3ccon3)c(N)oc2cc1OC | -11.8% (inactive) |
| CCN(CC)C(=O)CSC(Nc1cccc(F)c1)=C(C#N)C#N | 643% (active) |
| O=C(Cc1ccc(-c2ccccc2)cc1)NC(c1ccccc1)c1ccccc1 | -3.02% (inactive) |
| Cc1ccc(SCC(=O)NC(=O)NCc2ccco2)c(C)c1 | -8.85% (inactive) |
| Cn1c(C(=O)NCCCN2CCN(c3cccc(Cl)c3)CC2)cc2c(=O)n(C)c3ccccc3c21 | -12.4% (inactive) |
| COc1cccc(/C=N/NC(=O)C(=O)N2CCCC2)c1 | 11% (inactive) |

| Compound | growth rescue |
| --- | --- |
| COc1ccccc1CCNC(=O)C(=O)NCCC1CCCCN1S(=O)(=O)c1cccs1 (configuration not stated) | -12.1% (inactive) |
| O=C(OCCN1C(=O)c2ccccc2C1=O)[C@@H]1CC(O)CN1S(=O)(=O)c1ccccc1[N+](=O)[O-] (some centres not stated) | -16.3% (inactive) |
| COC(=O)c1cc(S(=O)(=O)Nc2ccc(C)c(F)c2)c[nH]1 | -5.05% (inactive) |
| O=C(O)Cn1c(Cc2ccccc2)nc2ccccc21 | -4.16% (inactive) |
| CCOC(=O)C1(Cc2cccc(OC)c2)CCCN(S(=O)(=O)c2cccnc2)C1 (configuration not stated) | 568% (active) |
| COC(=O)c1ccc2c(C(C)(C)O)c(C(C)(C)O)[nH]c2c1 | 6.47% (inactive) |
| CO/N=C(\C(=O)N[C@@H]1C(=O)N2C(C(=O)O)=C(COC(C)=O)CS[C@H]12)c1csc(N)n1 (stereo in doubt) | -1.64% (inactive) and 233% (inactive) |
| Cc1ccc(CSCC(=O)N(C)CC(=O)Nc2cccc(F)c2)cc1 | -8.64% (inactive) |
| CCOc1cc(/C=N/NC(=O)c2cc(-c3ccccc3)nc3ccccc23)ccc1O | 15.1% (inactive) |
| Cc1ccc(S(=O)(=O)N(CC(=O)NCCSC2CCCCC2)c2ccccc2F)cc1 | 1.9% (inactive) |
| O=C(/C=C/c1cnc2ccccc2n1)NC1CCCCCC1 | 26.5% (inactive) |
| Cc1ccc(NC(=O)COC(=O)CN2CCCCCC2=O)c(C)c1 | 2.83% (inactive) |
| Cc1ccc(S(=O)(=O)NC(=O)N2CCCN(Cc3ccc(F)cc3)CC2)cc1 | 290% (inactive) |
| CC(Oc1ccccc1[N+](=O)[O-])C(=O)N/N=C/c1ccoc1 (configuration not stated) | 547% (active) |
| CCc1ccccc1NC(=O)CN(C)S(=O)(=O)c1ccc2c(c1)c(=O)n(C)c(=O)n2C | 30% (inactive) |
| CCOC(=O)C1CCN(C(=O)Cn2nc(C)c3c(C)n(-c4ccccc4)nc3c2=O)CC1 | 34.9% (inactive) |
| NC1=C([N+](=O)[O-])C(c2ccccc2)C2=C(CCCC2=O)O1 (configuration not stated) | -9.51% (inactive) |
| Cc1cn(C2C=CC(CO)O2)c(=O)[nH]c1=O (configuration not stated) | -3.98% (inactive) |
| COc1cccc(/C=C(/CC(=O)Nc2ccc(N3CCOCC3)cc2)c2nc3ccccc3s2)c1 | 766% (active) |
| COc1cc(OC)cc(C(=O)Nc2nnc(SCC(=O)NCC3CCCO3)s2)c1 (configuration not stated) | -5.99% (inactive) |
| Cc1cc(C)c(S(=O)(=O)Nc2c(C)n(C)n(-c3ccccc3)c2=O)cc1[N+](=O)[O-] | -5.42% (inactive) |

| Compound | growth rescue |
| --- | --- |
| COc1ccc(OC)c(NC(=O)COC(=O)Cc2ccsc2)c1 | 24.6% (inactive) |
| COc1ccc(C(=O)OCC(=O)c2ccc(C)c(S(=O)(=O)N3CCOCC3)c2)cc1OC | 625% (active) |
| C#CCOCCOCCOCCNc1nc(N2CCN(C(=O)[C@H](CCC(=O)O)n3cc(CN)nn3)CC2)nc(N2CCN(C(=O)[C@H](CCC(=O)O)n3cc(CN)nn3)CC2)n1 | -22.6% (inactive) |
| Nc1nc(SCc2cccc(Br)c2)n[nH]1 | 332% (active) |
| CCN1CCN(c2sc(S(C)(=O)=O)nc2S(=O)(=O)c2ccc(Cl)cc2)CC1 | 2.93% (inactive) |
| COc1ccc(C(C#N)(CC(=O)O)c2cnccn2)cc1OC (configuration not stated) | -15.4% (inactive) |
| COc1ccc(NC(=O)CSc2ccc(-c3ccco3)nn2)c(OC)c1 | -3.7% (inactive) |
| Cc1ccc2c(c1)C(O)(CC(=O)c1cccc(-n3cccc3)c1)C(=O)N2 (configuration not stated) | -2.84% (inactive) |
| O=C(Nc1ccccc1N1CCN(c2ccccc2)CC1)c1cccc(F)c1 | 516% (active) |
| CC(Sc1ncnc2c1cnn2-c1ccccc1)C(=O)Nc1ccc(N2CCOCC2)cc1 (configuration not stated) | -16.6% (inactive) |
| Cc1ccc(CNC(=O)C(=O)c2cn(CC(=O)N3CCOCC3)c3ccccc23)cc1 | 279% (inactive) |
| CCCCCCCCc1c(O)nc(-n2[nH]c(C)c(CCO)c2=O)[nH]c1=O | 605% (active) |
| O=C(CNC(c1ccccc1)c1ccccc1)Nc1ccc(F)cc1 | 14.1% (inactive) |
| COc1ccc(OCC(=O)N2CCN(C(=O)COc3ccccc3)CC2)cc1 | -6.56% (inactive) |
| CC(=O)Nc1ccc(/C(C)=N/NC(=O)CN(c2ccccc2Br)S(C)(=O)=O)cc1 | -7.93% (inactive) |
| Cc1ccc(NC(=O)CCC(=O)N/N=C/c2ccco2)c(C)c1 | -4.26% (inactive) |
| CC1CC(C)CN(C(=O)CCNC(=O)Cn2cnc3ccccc3c2=O)C1 (configuration not stated) | 0.101% (inactive) |
| O=C(c1cccc(F)c1)N1CCC(O)(c2cccnc2)CC1 | 16% (inactive) |
| CCn1c(=N)c(C(=O)NCCCOC)cc2c(=O)n3cccc(C)c3nc21 | 327% (active) |
| Nc1nc(COC(=O)CCC(=O)c2ccc(Cl)cc2)nc(Nc2ccccc2)n1 | 18.5% (inactive) |
